Results published in PubChem BioAssay (NCATS).
Records with an inconclusive call do not appear. Active and inactive are the calls of the source. Calls follow the shape of the dose curve; as a rule, active = well fitted inhibition curve with a large enough effect; inconclusive = small, poorly fitted or top-dose-only effect; inactive = flat fitted curve, though single readings scatter.

Assay: P-glycoprotein substrates identified in KB-8-5-11 adenocarcinoma cell line, qHTS therapeutic library screen (AID 1346987); also: nearly all actives have a fitted effect of over 65% in size
Details: KB-8-5-11 (P-gp overexpressing) viability, CellTiter-Glo, 72 h; series mostly up to 44.5 µM; activity change, negative = cytotoxicity: at the top concentration
Outline: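 In this qHTS, P-gp-rich KB-8-5-11 cells received library compounds across a concentration range. Viability was quantified by luminescence after 72 h at 37 degree C.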
% is scaled to controls: 0 for no effect and ±100 for the full control effect; potency is read from the fitted curve at half-maximal effect.

With `Cc1cccc(C)c1Nc1ncccc1C(=O)O` as the compound, how does the “activity change, negative = cytotoxicity” value read?
Its value is 12.2% (inactive).

Which Potency does the source give for `N=C(N)c1ccc(/C=C/c2ccc(C(=N)N)cc2O)cc1` here?
Its Potency is 18.4 µM (active).

For `O=P(O)(O)O`, which “activity change, negative = cytotoxicity” value is on record?
The value was 16.9% (inactive).

Which “activity change, negative = cytotoxicity” value does the source give for `O=C(O)CCCC/C=C(\c1ccccc1)c1cccnc1` here?
Its value is 6.16% (inactive).

Which “activity change, negative = cytotoxicity” value does the source give for `N[C@H](CC(=O)O)C(=O)O` here?
The value was 8.25% (inactive).

With `CNC(C)CCC=C(C)C` (stereo not drawn) as the compound, how does the “activity change, negative = cytotoxicity” value read?
Its value is -18.2% (inactive).

For `CCCCC[C@H](O)/C=C/[C@H]1[C@H](O)CC(=O)[C@@H]1CCCCCCC(=O)O`, which “activity change, negative = cytotoxicity” value is on record?
Its value is -23.2% [at 17.3 µM] (inactive).

With `CO/N=C(\C(=O)N[C@@H]1C(=O)N2C(C(=O)O)=CCS[C@H]12)c1csc(N)n1` as the compound, how does the “activity change, negative = cytotoxicity” value read?
The value was 9.99% (inactive).
